Reference: PubChem BioAssay (Tox21)
Records with an inconclusive call do not appear. Activity calls are given as the source filed them. Unless noted, calls come from the whole dose curve; as a rule, active = well fitted curve in the direction sought with a large enough effect in the repeat runs; inconclusive = weak or mixed curves; inactive = no such curve, though single readings can be large; an effect the other way counts as inactive or inconclusive.

Key:
[1] = qHTS assay to identify small molecule antagonists of the thyroid receptor (TR) signaling pathway - cell viability counter screen (AID 743064); note: nearly all actives have a fitted effect of over 50% in size
How it was run: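 Counter screen for cytotoxicity: compound plus T3 (1 nM final) on GH3.TRE-Luc cells, 23.5 h at 37 °C, then fluorescence viability readout with CellTiter-Fluor.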

[2] = qHTS assay to identify small molecule antagonists of the thyroid receptor (TR) signaling pathway (AID 743065); note: nearly all actives have a fitted effect of over 55% in size
How it was run: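 GH3.TRE-Luc rat pituitary cells carrying two TR response elements driving luciferase were plated for 4 h, given compound plus 1 nM T3 (final), and incubated 23.5 h at 37 C. ONE-Glo luminescence measured reporter inhibition; CellTiter-Fluor fluorescence tracked cytotoxicity.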

[3] = tested on: thyroid hormone receptor (rat, GH3 cells); test: qHTS assay to identify small molecule agonists of the thyroid receptor (TR) signaling pathway (AID 743066; calls by dose curve)
[4] = target: Estrogen receptor (Homo sapiens) (UniProt P03372); test: qHTS assay to identify small molecule antagonists of the estrogen receptor alpha (ER-alpha) signaling pathway (AID 743069; active = well fitted curve in the direction sought with a large enough effect in the signal ratio in the repeat runs, not every such curve was filed as active; the % refers to the signal ratio)
How it was run: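 Screening used a UAS-driven beta-lactamase reporter integrated into HEK293 cells expressing ER-alpha, stimulated with 17beta-estradiol alongside test compounds over 18 hr at 37C; signal came from LiveBLAzer B/G FRET fluorescence.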

[5] = qHTS assay to identify small molecule antagonists of the estrogen receptor alpha (ER-alpha) signaling pathway - cell viability counter screen (AID 743074; calls by dose curve; note: nearly all actives have a fitted effect of over 45% in size)
[6] = target: Estrogen receptor (Homo sapiens) (UniProt P03372); test: qHTS assay to identify small molecule agonists of the estrogen receptor alpha (ER-alpha) signaling pathway (AID 743075; calls by dose curve)
[7] = target: Estrogen receptor (Homo sapiens) (UniProt P03372); test: qHTS assay to identify small molecule agonists of the estrogen receptor alpha (ER-alpha) signaling pathway using the BG1 cell line (AID 743079); details: BG1Luc4E2 cells, ERE-luciferase agonist, 22 h; note: nearly all actives have a fitted effect of over 20% in size; note: potency is the fitted concentration of half-maximal effect
[8] = qHTS assay to identify small molecule antagonists of the estrogen receptor alpha (ER-alpha) signaling pathway using the BG1 cell line (AID 743080; calls by dose curve;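 note: BG1 cells stimulated with 17beta-estradiol alongside compound; nearly all actives have a fitted effect of over 25% in size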)
How it was run: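 BG1-Luc-4E2 cells (endogenous full-length ER-alpha, 4xERE luciferase) hormone-starved 5 days in charcoal-stripped FBS, plated 4,000/well for 24 h, then compound plus 17beta-estradiol for 21.5 h at 37 C; ONE-Glo luminescence read.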

[9] = qHTS assay to identify small molecule antagonists of the estrogen receptor alpha (ER-alpha) signaling pathway using the BG1 cell line - cell viability counter screen (AID 743081);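 note: compound given together with 17beta-estradiol as the ER stimulus; nearly all actives have a fitted effect of over 45% in size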
Aromatase (Homo sapiens) = Aromatase (Homo sapiens) (UniProt P11511); test: qHTS assay to identify aromatase inhibitors (AID 743083); note: nearly all actives have a fitted effect of over 55% in size
[10] = qHTS assay to identify aromatase inhibitors - cell viability counter screen (AID 743084);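 note: cells stimulated with testosterone during compound exposure; nearly all actives have a fitted effect of over 55% in size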
[11] = target: Aryl hydrocarbon receptor (Homo sapiens) (UniProt P35869); test: qHTS assay to identify small molecule that activate the aryl hydrocarbon receptor (AhR) signaling pathway (AID 743085); note: nearly all actives have a fitted effect of over 15% in size; note: potency is the fitted concentration of half-maximal effect;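 for activation: HG2L7.5c1 human HepG2 liver cells with stably integrated DRE-driven firefly reporter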
How it was run: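 Measured in HG2L7.5c1 cells: CellTiter-Fluor signal (30 min incubation, 37C) for viability, then luciferase luminescence (30 min, room temperature). Compound contact time was 24 h at 37C, following a 5 h pre-incubation.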

[12] = qHTS assay to identify small molecule that activate the aryl hydrocarbon receptor (AhR) signaling pathway - cell viability counter screen (AID 743086);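 note: HepG2 liver cells carrying the AhR DRE luciferase reporter; nearly all actives have a fitted effect of over 45% in size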
How it was run: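 HepG2-AhR-luc (HG2L7.5c1) cells, 4000/well, were preincubated 5 h at 37C, exposed to compound in qHTS format for 24 hr at 37C, then given CellTiter-Fluor for 30 min; viability was read as fluorescence in the reporter wells.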

[13] = target: Peroxisome proliferator-activated receptor gamma (Homo sapiens) (UniProt P37231); test: qHTS assay to identify small molecule agonists of the peroxisome proliferator-activated receptor gamma (PPARg) signaling pathway (AID 743094; active = well fitted activation curve with a large enough effect in the signal ratio in the repeat runs, not every such curve was filed as active; the % refers to the signal ratio)
How it was run: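 HEK293H PPARg-bla cells, 5 h settle at 37C/5% CO2; compound (DMSO) 17 h, 37C; B/G FRET substrate 1 h RT; fluorescence intensity read-out. qHTS format.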

[14] = target: Peroxisome proliferator-activated receptor gamma (Homo sapiens) (UniProt P37231); test: qHTS assay to identify small molecule antagonists of the peroxisome proliferator-activated receptor gamma (PPARg) signaling pathway (AID 743191; calls by dose curve; note: nearly all actives have a fitted effect of over 30% in size)
How it was run: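 GeneBLAzer PPARg UAS-bla HEK293H cells carrying a UAS-driven beta-lactamase reporter were plated at 3000 cells/well, preincubated 5 h at 37C, then given compound for 17 h at 37C; LiveBLAzer B/G FRET substrate was read after 1 h at room temperature.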

[15] = qHTS assay to identify small molecule antagonists of the peroxisome proliferator-activated receptor gamma (PPARg) signaling pathway - cell viability counter screen (AID 743194); details: Potency: co-treated with 50 nM rosiglitazone; note: nearly all actives have a fitted effect of over 55% in size
How it was run: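 PPARg-UAS-bla HEK293H cells were plated, rested 5 h at 37 C, then treated with compounds plus rosiglitazone (50 nM final) for 17 h at 37 C; viability was then read by CellTiter-Glo luminescence after 30 min at room temperature.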

[16] = qHTS assay for small molecule agonists of the antioxidant response element (ARE) signaling pathway (AID 743202; active = well fitted activation curve with a large enough effect in the signal ratio in the repeat runs, not every such curve was filed as active; the % refers to the signal ratio; note: potency is the fitted concentration of half-maximal effect)
How it was run: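 Steps: seed ARE-bla HepG2 cells (2,000/well); incubate 5 h at 37 C; add compounds by pin tool; incubate 16 h at 37 C; add FRET substrate; read fluorescence after 2 h at RT.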

[17] = qHTS assay for small molecule agonists of the antioxidant response element (ARE) signaling pathway - cell viability counter screen (AID 743203; calls by dose curve; note: nearly all actives have a fitted effect of over 55% in size)
How it was run: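 Luminescence read-out (CellTiter-Glo, 30 min at room temperature) measured cell viability in the same wells as the ARE beta-lactamase reporter. HepG2 ARE-bla cells were treated with compounds for 16 hrs at 37C/5% CO2.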

[18] = qHTS assay for small molecule activators of the heat shock response signaling pathway - cell viability counter screen (AID 743209); note: nearly all actives have a fitted effect of over 50% in size
How it was run: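 HSE-bla HeLa; 1500 cells/well; overnight 37 C, 5% CO2; compound 5 h 37 C; LiveBLAzer B/G substrate 2.5 h RT; CellTiter-Glo 30 min RT; luminescence.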

[19] = qHTS assay for small molecule activators of the heat shock response signaling pathway (AID 743210; active = well fitted activation curve with a large enough effect in the signal ratio in the repeat runs, with a control signal flat, not every such curve was filed as active; the % refers to the signal ratio;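 note: HeLa cells with beta-lactamase reporter driven by heat shock elements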)
How it was run: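 Activation of heat shock element-controlled beta-lactamase expression is measured in HeLa cells by LiveBLAzer FRET fluorescence, with compound exposure lasting 5 h at 37 C and substrate loading 2.5 h at room temperature.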
% is set by controls: 0 for no effect and ±100 for the full control effect.

Aromatase (Homo sapiens), sequence (P11511 whole entry, looked up): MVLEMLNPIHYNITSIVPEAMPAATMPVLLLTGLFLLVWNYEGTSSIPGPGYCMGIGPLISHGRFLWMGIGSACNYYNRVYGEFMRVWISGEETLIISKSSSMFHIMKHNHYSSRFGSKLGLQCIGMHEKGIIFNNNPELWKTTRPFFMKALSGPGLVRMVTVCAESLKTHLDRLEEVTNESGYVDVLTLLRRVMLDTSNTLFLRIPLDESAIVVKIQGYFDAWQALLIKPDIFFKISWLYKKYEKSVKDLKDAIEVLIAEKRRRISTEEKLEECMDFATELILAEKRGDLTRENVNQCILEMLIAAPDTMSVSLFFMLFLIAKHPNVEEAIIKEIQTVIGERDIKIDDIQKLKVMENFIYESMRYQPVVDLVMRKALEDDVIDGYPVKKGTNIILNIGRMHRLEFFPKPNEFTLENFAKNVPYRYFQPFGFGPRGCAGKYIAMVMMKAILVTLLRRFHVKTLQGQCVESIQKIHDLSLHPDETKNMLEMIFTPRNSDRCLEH
Estrogen receptor (Homo sapiens), sequence (P03372 whole entry, looked up): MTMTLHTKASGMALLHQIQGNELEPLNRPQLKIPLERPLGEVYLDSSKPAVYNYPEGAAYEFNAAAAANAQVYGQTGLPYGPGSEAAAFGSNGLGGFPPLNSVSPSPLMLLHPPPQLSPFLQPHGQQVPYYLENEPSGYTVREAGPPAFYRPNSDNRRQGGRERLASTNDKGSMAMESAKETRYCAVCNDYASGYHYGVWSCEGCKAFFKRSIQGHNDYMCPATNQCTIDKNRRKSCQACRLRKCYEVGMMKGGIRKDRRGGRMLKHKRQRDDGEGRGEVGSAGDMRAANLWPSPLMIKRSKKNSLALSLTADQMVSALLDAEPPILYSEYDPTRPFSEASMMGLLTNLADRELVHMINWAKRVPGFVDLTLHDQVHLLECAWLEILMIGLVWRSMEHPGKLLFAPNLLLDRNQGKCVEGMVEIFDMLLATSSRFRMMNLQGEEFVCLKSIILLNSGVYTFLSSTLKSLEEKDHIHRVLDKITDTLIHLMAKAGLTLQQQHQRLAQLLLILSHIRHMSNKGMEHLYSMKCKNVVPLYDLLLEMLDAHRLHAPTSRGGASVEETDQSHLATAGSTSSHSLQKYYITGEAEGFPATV
Peroxisome proliferator-activated receptor gamma (Homo sapiens), sequence (P37231 whole entry, looked up): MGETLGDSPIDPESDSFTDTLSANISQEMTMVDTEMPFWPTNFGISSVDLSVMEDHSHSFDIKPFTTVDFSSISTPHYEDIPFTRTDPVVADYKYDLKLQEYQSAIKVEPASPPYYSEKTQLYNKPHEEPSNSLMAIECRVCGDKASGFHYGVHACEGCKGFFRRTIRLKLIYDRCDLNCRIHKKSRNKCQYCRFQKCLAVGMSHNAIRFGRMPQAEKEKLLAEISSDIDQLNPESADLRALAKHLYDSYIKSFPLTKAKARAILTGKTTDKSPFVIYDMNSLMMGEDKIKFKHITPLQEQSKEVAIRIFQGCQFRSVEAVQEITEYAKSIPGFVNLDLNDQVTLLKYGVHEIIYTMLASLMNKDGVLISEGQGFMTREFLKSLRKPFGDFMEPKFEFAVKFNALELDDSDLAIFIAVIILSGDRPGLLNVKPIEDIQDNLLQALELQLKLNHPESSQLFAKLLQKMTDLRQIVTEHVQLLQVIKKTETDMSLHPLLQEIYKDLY
Aryl hydrocarbon receptor (Homo sapiens), sequence (P35869 whole entry, looked up): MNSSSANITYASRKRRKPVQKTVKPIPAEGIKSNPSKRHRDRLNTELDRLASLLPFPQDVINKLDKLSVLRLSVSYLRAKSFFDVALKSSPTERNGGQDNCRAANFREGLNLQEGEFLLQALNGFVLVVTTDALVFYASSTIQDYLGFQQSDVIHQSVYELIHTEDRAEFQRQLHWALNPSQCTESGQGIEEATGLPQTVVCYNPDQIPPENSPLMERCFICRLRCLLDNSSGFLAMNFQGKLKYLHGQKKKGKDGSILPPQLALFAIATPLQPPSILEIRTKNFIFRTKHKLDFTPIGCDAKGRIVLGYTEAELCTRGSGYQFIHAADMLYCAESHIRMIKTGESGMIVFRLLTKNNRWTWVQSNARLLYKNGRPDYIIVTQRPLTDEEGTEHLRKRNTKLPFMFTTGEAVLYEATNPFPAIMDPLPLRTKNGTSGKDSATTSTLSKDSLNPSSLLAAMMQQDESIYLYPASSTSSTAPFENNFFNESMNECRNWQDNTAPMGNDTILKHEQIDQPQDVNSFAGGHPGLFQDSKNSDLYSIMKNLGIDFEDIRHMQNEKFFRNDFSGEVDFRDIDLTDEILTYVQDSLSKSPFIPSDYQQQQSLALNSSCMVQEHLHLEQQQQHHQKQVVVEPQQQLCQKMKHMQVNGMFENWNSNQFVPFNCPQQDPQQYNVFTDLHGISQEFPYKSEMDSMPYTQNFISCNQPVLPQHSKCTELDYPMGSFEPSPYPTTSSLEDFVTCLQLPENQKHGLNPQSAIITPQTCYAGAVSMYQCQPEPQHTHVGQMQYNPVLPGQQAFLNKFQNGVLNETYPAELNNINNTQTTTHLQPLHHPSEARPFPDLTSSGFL

CCN(CC)C(C)C(=O)c1ccccc1 (centres undefined)
inactive: Potency [1] | Potency [2] | Potency [3] | Potency [4] | outcome [5] | Potency [6] | activation ([7]; at 70.3 µM (top of the series)) 0.375% | Potency [8] | Potency [9] | Potency (Aromatase (Homo sapiens)) | Potency [10] | Potency [11] | outcome [12] | outcome [13] | Potency [14] | Potency [15] | Potency [16] | Potency [17] | Potency [18] | outcome [19]

C1CCC(C2CCCCC2)CC1
inactive: Potency [1] | Potency [2] | Potency [3] | Potency [4] | outcome [5] | Potency [6] | activation ([7]; at 70.3 µM (top of the series)) -17.5% | Potency [8] | Potency [9] | Potency (Aromatase (Homo sapiens)) | Potency [10] | Potency [11] | outcome [12] | outcome [13] | Potency [15] | Potency [18] | outcome [19]

O=P(O)(Oc1ccccc1)Oc1ccccc1
inactive: Potency [1] | Potency [2] | Potency [3] | Potency [4] | outcome [5] | Potency [6] | activation ([7]; at 70.3 µM (top of the series)) 1.22% | Potency [8] | Potency [9] | Potency (Aromatase (Homo sapiens)) | Potency [10] | Potency [11] | outcome [12] | outcome [13] | Potency [14] | Potency [15] | Potency [16] | Potency [17]

OCCBr
active: Potency [16] 27.4 µM
inactive: Potency [1] | Potency [2] | Potency [3] | Potency [4] | outcome [5] | Potency [6] | activation ([7]; at 70.3 µM (top of the series)) 6.61% | Potency [8] | Potency [9] | Potency (Aromatase (Homo sapiens)) | Potency [10] | Potency [11] | outcome [12] | outcome [13] | Potency [14] | Potency [15] | Potency [17] | Potency [18] | outcome [19]

O=[N+]([O-])c1cccc2cccnc12
inactive: Potency [1] | Potency [2] | Potency [3] | Potency [4] | outcome [5] | Potency [6] | activation ([7]; at 95 µM (top of the series)) -10.4% | Potency [8] | Potency [9] | Potency (Aromatase (Homo sapiens)) | Potency [10] | outcome [12] | outcome [13] | Potency [14] | Potency [15] | Potency [17] | Potency [18]
active: Potency [11] 35.3 µM

C#CCN1C(=O)COc2cc(F)c(N3C(=O)C4=C(CCCC4)C3=O)cc21
inactive: Potency [1] | Potency [2] | Potency [3] | Potency [4] | outcome [5] | Potency [6] | activation ([7]; at 70.3 µM (top of the series)) -23.7% | Potency [8] | Potency [9] | Potency (Aromatase (Homo sapiens)) | Potency [10] | Potency [11] | outcome [12] | outcome [13] | Potency [15] | Potency [18] | outcome [19]

O=C(N[C@H]1CN2CCC1CC2)c1cc2ccoc2cn1
inactive: Potency [1] | Potency [2] | Potency [3] | Potency [4] | outcome [5] | Potency [6] | activation ([7]; at 70.3 µM (top of the series)) -3.48% | Potency [8] | Potency [9] | Potency (Aromatase (Homo sapiens)) | Potency [10] | Potency [11] | outcome [12] | outcome [13] | Potency [14] | Potency [17] | Potency [18] | outcome [19]

CCCCc1c(C)nc(NCC)[nH]c1=O
inactive: Potency [1] | Potency [2] | Potency [3] | Potency [4] | outcome [5] | Potency [6] | activation ([7]; at 70.3 µM (top of the series)) 0.176% | Potency [8] | Potency [9] | Potency (Aromatase (Homo sapiens)) | Potency [10] | Potency [11] | outcome [12] | outcome [13] | Potency [14] | Potency [15] | Potency [17] | Potency [18] | outcome [19]

Cc1cccc(C#N)c1
active: Potency [7] 68.2 µM
inactive: Potency [1] | Potency [2] | Potency [3] | Potency [4] | outcome [5] | Potency [6] | Potency [8] | Potency [9] | Potency (Aromatase (Homo sapiens)) | Potency [10] | Potency [11] | outcome [12] | outcome [13] | Potency [15] | Potency [16] | Potency [17] | Potency [18] | outcome [19]

Cc1ncc(CNC(=O)N(CCCl)N=O)c(N)n1
inactive: Potency [1] | Potency [2] | Potency [3] | Potency [4] | outcome [5] | Potency [6] | activation ([7]; at 70.3 µM (top of the series)) 12.7% | Potency [8] | Potency [9] | Potency (Aromatase (Homo sapiens)) | Potency [10] | Potency [11] | outcome [12] | outcome [13] | Potency [14] | Potency [15] | Potency [17] | Potency [18] | outcome [19]

CCC1(c2ccccc2)C(=O)NC(=O)NC1=O
inactive: Potency [1] | Potency [2] | Potency [3] | Potency [4] | outcome [5] | Potency [6] | activation ([7]; at 70.3 µM (top of the series)) -1.3% | activation ([7]; at 95 µM (top of the series)) -10.3% | Potency [8] | Potency [9] | Potency (Aromatase (Homo sapiens)) | Potency [10] | Potency [11] | outcome [12] | outcome [13] | Potency [14] | Potency [15] | Potency [16] | Potency [17] | Potency [18] | outcome [19]

COc1cc(OC)nc(NC(=O)NS(=O)(=O)c2ncccc2C(=O)N(C)C)n1
inactive: Potency [1] | Potency [2] | Potency [3] | Potency [4] | outcome [5] | Potency [6] | activation ([7]; at 70.3 µM (top of the series)) 9.83% | Potency [8] | Potency [9] | Potency (Aromatase (Homo sapiens)) | Potency [10] | Potency [11] | outcome [12] | outcome [13] | Potency [14] | Potency [15] | Potency [16] | Potency [17] | Potency [18] | outcome [19]

CSc1nc(N=[N+]=[N-])nc(NC(C)C)n1
inactive: Potency [1] | Potency [2] | Potency [3] | Potency [4] | outcome [5] | Potency [6] | activation ([7]; at 70.3 µM (top of the series)) 2.14% | Potency [8] | Potency [9] | Potency (Aromatase (Homo sapiens)) | Potency [10] | Potency [11] | outcome [12] | outcome [13] | Potency [17] | Potency [18]

CCS(=O)(=O)C(C)(C)S(=O)(=O)CC
inactive: Potency [1] | Potency [2] | Potency [3] | Potency [4] | outcome [5] | Potency [6] | activation ([7]; at 70.3 µM (top of the series)) 0.0569% | Potency [8] | Potency [9] | Potency (Aromatase (Homo sapiens)) | Potency [10] | Potency [11] | outcome [12] | outcome [13] | Potency [15] | Potency [16] | Potency [17] | Potency [18]

CCCCN(CCCCO)N=O
inactive: Potency [1] | Potency [2] | Potency [3] | Potency [4] | outcome [5] | Potency [6] | activation ([7]; at 70.3 µM (top of the series)) -3.24% | Potency [8] | Potency [9] | Potency (Aromatase (Homo sapiens)) | Potency [10] | Potency [11] | outcome [12] | outcome [13] | Potency [14] | Potency [15] | Potency [16] | Potency [18] | outcome [19]
